Measured values taken from the supplement of paper PMC3334620.
In all, about 33,000 sequences were measured (“E-score (-0.5 to 0.5)”: median about -0.017, highest 2% from about 0.3 on). The list comes from a sample in which the highest values are over-represented; it also holds similar and randomly drawn sequences.

Biological target: T1, Sut1 (UniProt P53032)
T1 sequence: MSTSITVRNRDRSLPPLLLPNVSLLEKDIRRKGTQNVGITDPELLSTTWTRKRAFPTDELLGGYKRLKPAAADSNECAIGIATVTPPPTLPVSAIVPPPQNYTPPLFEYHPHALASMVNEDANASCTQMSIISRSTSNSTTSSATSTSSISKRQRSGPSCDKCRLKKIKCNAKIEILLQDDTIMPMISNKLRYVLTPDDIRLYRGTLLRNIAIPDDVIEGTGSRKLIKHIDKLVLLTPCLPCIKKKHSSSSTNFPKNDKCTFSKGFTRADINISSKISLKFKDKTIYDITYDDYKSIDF
Test: PBM E-score (8-mer binding enrichment) (E-score (-0.5 to 0.5)); higher = stronger / more preferred TF binding
Details: protein concentration: 200 nM; construct: GST-full length
Method: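 Universal 'all 10-mer' protein binding microarrays (Agilent AMADID 015681) probed with GST-tagged S. cerevisiae TFs (full-length or DBD) made by in vitro transcription/translation (PURExpress), about 100-200 nM. Bound TF was detected with fluorescent anti-GST. Each ungapped 8-mer (which stands for itself and its reverse complement) is scored by the PBM enrichment score (E-score), a modified Wilcoxon-Mann-Whitney statistic from -0.5 to +0.5, computed with the Universal PBM Analysis Suite. Scale: above 0.35 generally sequence-specific binding.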

| Sequence | PBM E-score |
| --- | --- |
| CTCCGTTA | 0.335 |
| GTATAAAC | 0.227 |
| CTCCGCGA | 0.35 |
| GCTATCAA | 0.119 |
| GGTCCGAA | 0.437 |
| AGGGGATC | -0.134 |
| ATCCGAAT | 0.32 |
| AAAATGAT | 0.342 |
| CTTCCGGA | 0.347 |
| GATTCCGC | 0.0522 |
| CTCGGAAC | 0.182 |
| ACTCCTAT | 0.0886 |
| AGGTCTAT | -0.0267 |
| CCCGGACG | -0.12 |
| ATTTTGTA | 0.318 |
| TAATATAA | 0.306 |
| GAGTGATA | 0.13 |
| ACCAGAGT | -0.256 |
| CCGACAAG | 0.115 |
| CTCCGCAA | 0.271 |
| AGCAAATC | 0.142 |
| AGACGGCT | -0.121 |
| TACGCGTA | -0.0808 |
| AAGCTCCG | 0.455 |
| CTAGCGGA | 0.0881 |
| AGAATCCG | 0.00193 |

| Sequence | PBM E-score |
| --- | --- |
| GCTCTTAC | 0.132 |
| CACAAATA | 0.13 |
| AAGATCAA | 0.0587 |
| CCCGGACA | 0.354 |
| GCTTAAGA | 0.00411 |
| CAGTCGGA | 0.204 |
| AAACTAAC | 0.27 |
| GATACGCA | -0.141 |
| ACTCCGGG | 0.491 |
| GTAGCTCA | -0.0732 |
| GTCCACTA | -0.0452 |
| TGAAAGCA | 0.148 |
| TCTTCTAA | 0.188 |
| CCCCGGCC | -0.173 |
| ACTAATCA | 0.139 |
| ATTCCGAG | 0.341 |
| AATCTCCT | 0.147 |
| ACTCGGAT | 0.0613 |
| GCAATACA | 0.196 |
| CAATAAAA | 0.136 |
| AAAGTTCT | 0.149 |
| CATAGGGA | -0.0219 |
| CCCGGACC | 0.339 |
| CACACGGA | 0.12 |
| GACGGTCA | -0.253 |
| CGACTTTA | 0.166 |

| Sequence | PBM E-score |
| --- | --- |
| GAATATGA | 0.0941 |
| GAATATGC | 0.0981 |
| AACCCGAG | 0.0811 |
| ACGTCCGC | -0.121 |
| CGGAGTAA | 0.483 |
| AGCCTTCG | -0.203 |
| AGACTCTG | -0.137 |
| GCCTGTCC | -0.154 |
| GCACAGTA | -0.0754 |
| CTTACTCA | -0.0535 |
| ATTCGGCG | -0.0582 |
| AAAACAAT | 0.215 |
| AAACTCCA | 0.297 |
| CCGGACTC | 0.476 |
| GCTCGGCC | -0.204 |
| ATCTCCGG | 0.478 |
| AGGGAGGG | -0.158 |
| ATCCGTAA | 0.183 |
| CGGATAAA | 0.341 |
| AGGAATTC | -0.203 |
| CGTTCACA | 0.0405 |
| CAATCGAG | -0.309 |
| CTTTTGTA | 0.259 |
| GATTAAAC | 0.114 |
| AATACGGA | 0.286 |
| GACTCGGC | -0.033 |

| Sequence | PBM E-score |
| --- | --- |
| CACGGTAA | 0.0752 |
| AACGCTGT | -0.0573 |
| CGTAATGC | 0.0921 |
| ACGGATAA | 0.103 |
| ACCATCGA | -0.151 |
| AACTTGCG | -0.0193 |
| GCAAGAGA | -0.196 |
| CACTCCAC | -0.0759 |
| TCCGAAAA | 0.353 |
| ACCCGGAT | -0.107 |
| ATCCGTAC | 0.178 |
| GGCCGTTA | 0.137 |
| CTGGAGCC | -0.204 |
| CTCCGTGA | 0.407 |
| CGGTCCGA | 0.264 |
| CGTTTATC | 0.171 |
| CCACTCCC | -0.254 |
| GGAAGCCC | -0.0417 |
| ATCCGATA | 0.215 |
| ATATTATC | 0.223 |
| GTTTCGGA | 0.334 |
| ATCGATCA | 0.0202 |
| GGGAAATA | 0.0403 |
| GCGGAGCC | 0.113 |
| CTCCGGCC | 0.376 |
| AGGCCATG | -0.206 |

| Sequence | PBM E-score |
| --- | --- |
| AGGCCCAC | -0.387 |
| GATTTCAA | 0.147 |
| CTCAGTTC | -0.0325 |
| CGGAATTC | 0.323 |
| ATCCGCAA | -0.0823 |
| TCACGGAA | 0.238 |
| ACGCTATA | -0.103 |
| ACATCGCA | -0.067 |
| ATGGCCTA | -0.0487 |
| GAATGTCC | 0.282 |
| GGGACTGA | -0.185 |
| ATATAGAT | 0.272 |
| TCCCCGGA | 0.364 |
| ATCCGCGA | -0.0287 |
| AGGCTCCC | -0.0884 |
| CCTCGGAA | 0.215 |
| AAGAAAAT | 0.257 |
| ATGCATAC | -0.0233 |
| TTCATGAA | 0.00239 |
| TCATCGGA | 0.395 |
| CGAAATAC | 0.215 |
| CTTCGGAC | 0.405 |
| AGTCTATG | -0.11 |
| CTCCGCCA | 0.171 |
| AGAGCGGC | -0.125 |
| AATTCCGT | 0.317 |

| Sequence | PBM E-score |
| --- | --- |
| ACTTCGGA | 0.397 |
| ATTTCCGG | 0.325 |
| CTCCAAAG | 0.0263 |
| GTCCGAAC | 0.397 |
| AGCTCCTG | -0.238 |
| TAACCGTA | -0.0185 |
| ATATAACA | 0.309 |
| ATATATAA | 0.351 |
| TGGACTAA | -0.104 |
| GGAGTTAC | 0.367 |
| GCCCGCAA | -0.0979 |
| ATAAATTG | 0.268 |
| CTAATAAC | 0.14 |
| TATTCGAA | 0.0804 |
| CCGACCCA | 0.0491 |
| CTAATATA | 0.225 |
| GACTAATA | 0.196 |
| GGTGCAAA | 0.0509 |
| CTGCTGTA | -0.0764 |
| AAACGGGA | 0.159 |
| GCACCGTA | 0.0972 |
| CCACTTTA | 0.0316 |
| GCCCGCGA | -0.0595 |
| GCCGGCAA | 0.144 |
| ATTTAACC | 0.154 |
| GCCTTGCC | -0.155 |

| Sequence | PBM E-score |
| --- | --- |
| GACACCGC | -0.0517 |
| ACCTTCGG | 0.147 |
| TCATATAA | 0.121 |
| AAGTTCTA | 0.0927 |
| AAGTCCAT | 0.0246 |
| GATATATC | 0.183 |
| TATATATA | 0.381 |
| TCCTTCGA | 0.11 |
| CAAACGGA | 0.302 |
| GTCCGGAC | 0.469 |
| GCTCCGAA | 0.439 |
| GCCTCGGA | 0.198 |
| CGGGGACA | -0.0417 |
| CAAGGGGA | -0.185 |
| AAATGATT | 0.311 |
| AGAGTGGA | -0.0219 |
| AGGAGTAG | -0.0194 |
| GCTATAAA | 0.194 |
| CGATCTCA | -0.0333 |
| CTCTCGCC | -0.182 |
| CCCAAACC | -0.0698 |
